Data from PubChem BioAssay AID777 (Sanford-Burnham Center for Chemical Genomics, 2007).
The whole screen tested about 96,000 compounds, of which about 19,000 (20%) were called active. A selection follows. Values without a mark were called inactive.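 How the source made its calls: active means blocking of liver enzyme CYP2C9 beyond about 50% at 5 µM (limit read from the data); inactive means the rest.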

Biological target: Cytochrome P450 2C9 (Homo sapiens) (UniProt P11712)
Experiment: blockers of cytochrome P450 2C9 activity – biochemical, luminescence, ADME assay, primary screen (AID 777)
Settings: CYP2C9 Supersomes, luciferin-H conversion, at 5 µM, stronger effect = higher value

Cytochrome P450 2C9 (Homo sapiens), sequence (P11712 whole entry, looked up): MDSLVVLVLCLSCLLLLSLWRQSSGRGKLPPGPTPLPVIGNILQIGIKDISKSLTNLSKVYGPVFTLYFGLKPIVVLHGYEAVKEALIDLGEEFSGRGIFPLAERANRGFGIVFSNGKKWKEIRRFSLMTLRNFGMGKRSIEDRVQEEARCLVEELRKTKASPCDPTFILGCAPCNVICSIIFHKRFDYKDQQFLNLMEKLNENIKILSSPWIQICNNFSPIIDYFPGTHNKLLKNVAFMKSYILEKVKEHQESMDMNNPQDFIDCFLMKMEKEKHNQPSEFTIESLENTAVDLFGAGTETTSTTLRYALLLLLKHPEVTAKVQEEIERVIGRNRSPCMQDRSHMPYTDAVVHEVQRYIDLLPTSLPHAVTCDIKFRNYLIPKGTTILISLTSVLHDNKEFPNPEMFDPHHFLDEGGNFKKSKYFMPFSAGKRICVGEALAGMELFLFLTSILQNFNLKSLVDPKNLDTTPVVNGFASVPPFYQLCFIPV

Structure (SMILES) | inhibition
O=[N+]([O-])c1ccc(C=Nc2ccc(Cl)cc2Cl)s1 | 7.9%
O=S(=O)(NCCNS(=O)(=O)c1ccccc1)c1ccccc1 | 34.1%
O=C(Nc1ccc(Br)cc1)c1cccc(NC(=O)C2C3CC4OC(=O)C2C4C3)c1 (configuration not stated) | 66.4% (active)
O=C(NCCCCc1ccccc1)C1CC(c2ccc([N+](=O)[O-])cc2)=NO1 (configuration not stated) | 14.2%
O=C(CN(c1ccc2c(c1)OCCO2)S(=O)(=O)c1ccccc1)Nc1ccc2c(c1)OCO2 | 92.2% (active)
Cc1cc(C)c2[nH]c(=O)c(C(c3nnnn3Cc3ccc4c(c3)OCO4)N3CCCC3)cc2c1 (configuration not stated) | 86.7% (active)
Brc1ccc(C2=CC(c3ccco3)n3ncnc3N2)cc1 (configuration not stated) | 3.2%
COC(=O)[C@H](CCSC)NC(=O)Nc1ccc(OC)cc1 | 7.5%
COC(=O)/C=C/C(=O)NCc1ccco1 | 1.2%
NC(=O)CCCC1=NS(=O)(=O)c2ccccc2N1 | 4.2%
CCOC(=O)N1CCN(Cc2nc3c(c(=O)n(C)c(=O)n3C)n2Cc2ccccc2)CC1 | 9.9%
Cc1ccc2c(c1)N(C(=O)CCC(=O)N1CCc3ccccc3C1)CCO2 | 13.6%
c1ccc(-n2nnnc2NC2CCCCCC2)cc1 | 24%
CCCCCCSc1nsc(N)n1 | 1.5%
CC1(C)Cc2c(sc3nc(SCC(=O)NCc4ccccc4)n(-c4ccccc4)c(=O)c23)CS1 | -0.2%
CCC(=O)Nc1ccc2c(c1)nc(CCN1CCN(C)CC1)n2C | 0.1%
CCN1CCN(Cc2c(O)ccc3c(=O)c(-c4ccc(OC)c(OC)c4)c(C(F)(F)F)oc23)CC1 | 8.1%
COC(=O)c1ccc(NC(=O)C(C)N2C(=O)c3ccccc3C2=O)cc1 (configuration not stated) | 26.7%
O=S(=O)(/N=C(/Nc1ccccn1)c1ccccc1)c1ccc(Cl)cc1 | 29%
Cc1nc(NCc2ccccc2)c(C(N)=O)c2c1COC(C)(C)C2 | 2.7%
CCc1c(O)nc(SCC(=O)N2CCCCC2)n(-c2ccccc2C)c1=O | 4.6%
COc1nc(Oc2ccc(=O)n(C)n2)nc(N(C)C)n1 | -16.1%
O=S(=O)(NC1CCCCC1)c1ccc(F)c2ccccc12 | 53.4% (active)

Structure (SMILES) | inhibition
O=C1N(Cc2ccc3c(c2)OCO3)c2ccccc2C1(O)c1c[nH]c2ccccc12 (configuration not stated) | 79.7% (active)
CCOc1cccc(=O)c2c(C)n(CC3CCCO3)c(C)c12 (configuration not stated) | 59.7% (active)
CCCSC(=S)NC1CCS(=O)(=O)C1 (configuration not stated) | 19.1%
O=C(CCc1ccc(S(=O)(=O)N2CCOCC2)cc1)Nc1ccc2ccccc2c1 | 55.3% (active)
O=C(NCc1ccc(Cl)cc1)c1cc(=O)nc2sc(-c3ccccc3)nn12 | 2.9%
COc1ccccc1CSc1nc2ccccc2[nH]1 | 43.6%
CCc1c(-c2ccccc2)nc(N)c(C#N)c1-c1cccs1 | 21.7%
COc1ccc2oc(=O)c(C(=O)N3CCCc4ccccc43)cc2c1 | -44.4%
O=C(Nc1ccccc1F)C1C2C=CC3(O2)C1C(=O)N(c1cccnc1)C3C(=O)NC1CCCCC1 (configuration not stated) | -11.1%
Cc1ccc(C(=O)NCC(=O)O)cc1S(=O)(=O)N1CCCCC1 | 3.8%
Cc1nn(C(C)CC(=O)O)c(C)c1C (configuration not stated) | -4.1%
O=C(CCC(=O)OCC(F)(F)C(F)F)NCc1ccccc1 | 4.8%
O=C1CC(C(F)(F)C(F)(F)C(F)(F)C(F)(F)F)=Nc2ccccc2N1 | 9%
Cn1nnnc1SCC(=O)N1CCN(Cc2ccccc2)CC1 | 1.6%
Cc1c(NC(=O)c2cc(-c3ccc(Cl)s3)nc3ccccc23)c(=O)n(-c2ccccc2)n1C | 29.3%
COC(=O)Nc1sc2nc(C)cc(C)c2c1-n1cccc1 | 55.1% (active)
Fc1cnc(N2CCOCC2)nc1NCc1ccccc1 | -1.5%
CC(C)(CSc1nncn1/N=C/c1ccco1)NS(=O)(=O)c1ccc(Cl)cc1 | 61.2% (active)
COc1cccc(OCC(O)CN2CCN(CCO)CC2)c1 (configuration not stated) | -2.9%
Cc1nn2c3ccccc3nc2n(C)c1=O | -5.7%
O=C(COC(=O)CCc1c[nH]c(=O)[nH]1)Nc1ccccc1Cl | -6%
Cc1ccccc1-c1ccc(Nc2ccc(C(=O)N3CCOCC3)cc2)nn1 | 34.1%
CCOC(=O)N1CCC(C(N)=O)CC1 | -7.1%

Structure (SMILES) | inhibition
O=C(NCCCNCc1ccccc1)c1ccc(/C=N/O)nc1 | -11.5%
CCSc1ncnc2c(C#N)c3n(c12)CCCCC3 | 17.9%
C=CCn1c(SCc2csc(C)n2)nc2scc(-c3ccc(C)o3)c2c1=O | 48%
CC(C)C(=O)Nc1cccc(NC(=S)NC(=O)C(c2ccccc2)c2ccccc2)c1 | 98.8% (active)
Cn1cccc1Cc1nnc(SCC(=O)NCCc2ccccc2)n1-c1ccc(F)cc1 | 48.3%
O=C(/C=C/c1ccccc1)c1ccoc1 | 15.1%
C=CCn1c(SCc2cc(C(=O)OC)c(C)o2)nnc1-c1ccncc1 | 57.4% (active)
O=C(O)CCN1C(=O)CC2(CCCCC2)C1=O | 11.2%
c1ccc(Nc2n[nH]nc2-c2ccccc2)cc1 | 28.9%
COc1ccc(CNC(=O)CCn2cccc2)cc1 | 20.4%
CC(=O)Oc1ccc(C)cc1N1C(=O)c2ccc(C(=O)O)cc2C1=O | -17.9%
O=C1CSC(c2ccc(Cl)cc2)N1 (configuration not stated) | -1%
COc1ccc(OCC(=O)NNC(=O)c2ccc(-c3ccccc3)cc2)cc1 | -3.2%
COc1ccc(CCn2c(=N)c(C(=O)NCc3ccco3)cc3c(=O)n4cccc(C)c4nc32)cc1 | 14.3%
Cn1nc(C(F)(F)F)c2cc(NC(=O)OCC(C)(C)C)sc21 | -4.4%
O=C(Nc1cccc(-c2nc3ncccc3o2)c1)c1ccco1 | -2.1%
Cc1ccnc(N2CCCC(C(=O)Nc3cc(F)ccc3C)C2)n1 (configuration not stated) | 90.4% (active)
CCOC(=O)C1=C(C)NC(C)=C(C(=O)OCC)C1C1=COCCO1 | 77.4% (active)
Cc1ccc(OCCCC(=O)N2CCOCC2)c(C)c1 | 4%
CCC(C)N1C(=O)S/C(=C/c2ccc(Sc3nc4ccccc4[nH]3)o2)C1=O (configuration not stated) | 60% (active)
Cc1ccc(-n2ncc3c2ncn2nc(-c4ccco4)nc32)c(C)c1 | 0.2%
